The source of these data is PubChem BioAssay (NCATS).

SMILES strings stand for the structures. Inconclusive results are not listed. A call without a number means that no potency is given here. Activity calls are given as the source filed them. Calls come from the whole dose curve; as a rule, active = well fitted cell-killing curve with a large enough effect; inconclusive = small, poorly fitted or top-dose-only effect, or effect the other way; inactive = no such curve, though single readings can be large or run the other way. Numbered stars: 1 amine (or outer) side, 2 acyl side, 3 side chain; on linkers, the order of the positions; unused ones are H or OH. Bridge positions count the residues as written; N and C are the ends. Square brackets hold non-standard residues; d marks the D form. Peptide text beside a SMILES is read from it. I, II: the chains in the order shown. Actinocin(9to1) = Cc1c2oc3c(C)ccc(C(=O)[*:1])c3nc-2c(C(=O)[*:2])c(N)c1=O; NMeV = CN[C@H](C(=O)O)C(C)C; Sar = CNCC(=O)O
Potency is the fitted concentration of half-maximal effect.

This assay is described as follows: qHTS of pediatric cancer cell lines to identify multiple opportunities for drug repurposing: Confirmatory screen for NB1643 cells (AID 1347109). Note: nearly all actives have a fitted effect of over 45% in size. To be noted: NB1643 neuroblastoma cell viability; series mostly up to 45.9 µM. An excerpt:
Drug repurposing or repositioning has been offered as a strategy for drug development in oncology programs. This approach has special potential for childhood cancers and other rare or orphan diseases, where the expected return on new drug development has been a disincentive to pharmaceuticals.
In this project we exploit the poly-pharmacology of drugs to discover new indications via phenotypic screening of a panel of 19 well-characterized cell lines derived from solid tumors seen in children and adolescents. The goal is to identify approved drugs with previously unrecognized anticancer properties that has the potential to reveal new mechanisms and biological processes involved in carcinogenesis or drug resistance. We employed a titration-based paradigm (quantitative high-throughput screening or qHTS), where all compounds were tested at multiple concentrations for their effect on cell viability. Concentration-response curves (CRCs) were derived directly from the primary screen, and both potency and efficacy values were used to identify compounds with robust bioactivity profiles. We screened the NIH Chemical Genomics Center (NCGC) Pharmaceutical Collection (NPC) and Mechanism Interrogation Plate (MIPE) small molecule collections of approved and investigational compounds against these cell lines; and measured metabolically active cells after 48 hours of compound treatment as a proxy for cell viability.
Assay Submitter: Nathalia J. Martinez, National Center for Advancing Translational Sciences, National Institutes of Health, Rockville, MD, USA; email: natalia.martinez@nih.gov
[1] Shen, M et al. Quantitative high-throughput phenotypic screening of pediatric cancer cell lines identifies multiple opportunities for drug repurposing. Oncotarget 2017 Dec 19;9(4):4758-4772. PMID 29435139.
The cells were obtained from University of North Carolina (UNC), Pediatric Preclinical Testing Program (PPT), and Coriell Institute (CI).
qHTS cell viability assay:
Cells were assayed in growth media at a density of 500-1,000 cells/well. Five microliters of cells were dispensed into 1,536-well, white, solid-bottom, TC-treated plates (Greiner Bio One) using a multidrop dispenser and incubated at 37 degrees C, 5% CO2, under a humidified atmosphere for 5 hours. Twenty-three nanoliters of compounds and controls (neutral control DMSO or positive control bortezomib at final concentration of 2.3 µM) were subsequently transferred by Kalypsys pintool. For primary screens, the MIPE collection was tested at 11-point dilutions (final concentrations range from 0.78 nM to 46 µM) and the NPC collection at 8-point dilutions (final concentrations range from 0.59 nM to 46 µM). Compounds tested in follow-up screens were assayed at 11-point dilutions. Cells were incubated for 48 hours, followed by addition of 3 µL of CellTiter-Glo (Promega). After a 15 min incubation at room temperature, samples were analyzed for luminescence intensity using a ViewLux High-throughput CCD imager equipped with clear filters.
Background: Quantitative high-throughput screening tests each substance at several concentrations.
As to `O=C(CCCN1CCC(O)(c2ccc(Br)cc2)CC1)c1ccc(F)cc1`, the Potency entry is “inactive”.
The entry for `C=C1C[C@H]2[C@@H]3C=C(C)C4=CC(=O)CC[C@]4(C)[C@H]3CC[C@]2(C)[C@@]1(OC(C)=O)C(C)=O` is “inactive”; for `CC(=O)OCC(=O)[C@@]12OC(C)(C)O[C@@H]1C[C@H]1[C@@H]3C[C@H](F)C4=CC(=O)C=C[C@]4(C)[C@@]3(F)[C@@H](O)C[C@@]12C` it is “inactive”.
For `COc1cc(C=C2CCC/C(=C\c3ccc(O)c(OC)c3)C2=O)ccc1O` the value was 18.5 µM (active); for `C[n+]1c2cc(N)ccc2cc2ccc(N)cc21` (tested in a mixture with another compound), 3.29 µM (active); for `CC(=O)OCC(=O)[C@@]1(OC(C)=O)[C@@H](C)C[C@H]2[C@@H]3C[C@H](F)C4=CC(=O)C=C[C@]4(C)[C@@]3(F)[C@@H](O)C[C@@]21C`, “inactive”.
The figure for `CC(=O)OCC(=O)[C@@]12N=C(C)O[C@@H]1C[C@H]1[C@@H]3CCC4=CC(=O)C=C[C@]4(C)[C@H]3[C@@H](O)C[C@@]12C` is 2.33 µM (active).
As to `C[C@]12CCC(=O)C=C1CC[C@H]1[C@@H]3CC[C@](O)(C(=O)CO)[C@@]3(C)C[C@H](O)[C@@]12F`, the Potency entry is “inactive”.
As for `CCCCC(=O)O[C@]1(C(=O)CO)CC[C@H]2[C@@H]3CCC4=CC(=O)CC[C@]4(C)[C@H]3[C@@H](O)C[C@@]21C`, the Potency result is “inactive”.
For `Oc1ccc(O)cc1` the value was 18.5 µM (active).
In the case of `C[C@]12C=CC(=O)C=C1[C@@H](F)C[C@@H]1[C@@H]2[C@@H](O)C[C@@]2(C)[C@H]1CC[C@]2(O)C(=O)CO`, the Potency entry is “inactive”.
As for `C[C@H]1C[C@H]2[C@@H]3CCC4=CC(=O)C=C[C@]4(C)[C@@]3(Cl)[C@@H](O)C[C@]2(C)[C@@]1(O)C(=O)CO`, the Potency entry is “inactive”.
For `CCCC(=O)O[C@]1(C(=O)CO)CC[C@H]2[C@@H]3CCC4=CC(=O)CC[C@]4(C)[C@H]3[C@@H](O)C[C@@]21C` the value was “inactive”.
On to `Cc1c2oc3c(C)ccc(C(=O)N[C@@H]4C(=O)N[C@H](C(C)C)C(=O)N5CCC[C@H]5C(=O)N(C)CC(=O)N(C)[C@@H](C(C)C)C(=O)O[C@@H]4C)c3nc-2c(C(=O)N[C@@H]2C(=O)N[C@H](C(C)C)C(=O)N3CCC[C@H]3C(=O)N(C)CC(=O)N(C)[C@@H](C(C)C)C(=O)O[C@@H]2C)c(N)c1=O` (I: T[dV]P[Sar][NMeV] / II: T[dV]P[Sar][NMeV]; ester I:1-I:C, II:1-II:C; linker I:N-II:N via Actinocin(9to1)), for which the Potency entry is “inactive”.
On to `CCCCC(CC)CN=C(N)NC(N)=NCCCCCCN=C(N)NC(N)=NCC(CC)CCCC` (configuration not stated), for which the Potency is 5.22 µM (active).
For `CC(=O)Oc1ccc(C(c2ccc(OC(C)=O)cc2)c2ccccn2)cc1` the value was “inactive”.
On to `CCCCCCC[N+](CC)(CC)CCCCc1ccc(Cl)cc1`, for which the Potency was 14.7 µM (active).
The entry for `CC(=O)OCC(=O)[C@@]1(O)CC[C@H]2[C@@H]3CCC4=CC(=O)C=C[C@]4(C)[C@H]3[C@@H](O)C[C@@]21C` is “inactive”; for `CC1(C)O[C@@H]2C[C@H]3[C@@H]4C[C@H](F)C5=CC(=O)CC[C@]5(C)[C@H]4[C@@H](O)C[C@]3(C)[C@]2(C(=O)CO)O1` it is “inactive”; for `C[C@@H]1C[C@H]2[C@@H]3CCC4=CC(=O)C=C[C@]4(C)[C@@]3(F)[C@@H](O)C[C@]2(C)[C@H]1C(=O)CO` it is “inactive”.
For `NC(=O)CC[C@@H]1NC(=O)[C@H](Cc2ccccc2)NC(=O)[C@H](Cc2ccc(O)cc2)NC(=O)CCSSC[C@@H](C(=O)N2CCC[C@H]2C(=O)N[C@@H](CCCN=C(N)N)C(=O)NCC(N)=O)NC(=O)[C@H](CC(N)=O)NC1=O` the value was “inactive”; for `CCC(C(=O)OCCN(CC)CC)c1ccccc1` (configuration not stated), “inactive”; for `CN(C)C(=S)SC(=S)N(C)C`, 9.27 µM (active).
The entry for `NC(CO)(CO)CO` is “inactive”; for `CC1(C)O[C@@H]2C[C@H]3[C@@H]4CCC5=CC(=O)CC[C@]5(C)[C@@]4(F)[C@@H](O)C[C@]3(C)[C@]2(C(=O)CCl)O1` it is “inactive”; for `CC(C)(C(=O)c1cccnc1)c1cccnc1` it is “inactive”.
With `CC(=O)OCC(=O)[C@@]1(O)[C@H](C)C[C@H]2[C@@H]3CCC4=CC(=O)C=C[C@]4(C)[C@@]3(F)[C@@H](O)C[C@@]21C`, the Potency is 20.8 µM (active).
